Measurements: PubChem BioAssay (NCATS)
Several values for one entry are separate records, joined by “and”; a condition that tells them apart may be missing. Identical values can stand only once. Results filed as inconclusive are left out. Unmarked numbers belong to inactive results. Activity calls are given as the source filed them. Calls follow the shape of the dose curve; as a rule, active = well fitted inhibition curve with a large enough effect; inconclusive = small, poorly fitted or top-dose-only effect; inactive = flat fitted curve, though single readings scatter. Where a SMILES comes first, the peptide text is derived from it. Bridges are numbered along the chain shown (N, C = ends). [ ]: non-standard residue; d: D form. The star is where a group is joined. X2 = CC[C@H](C)CCCCC(=O)*; Dab = NCC[C@H](N)C(=O)O

Each compound was assayed on KB-3-1 (assay: Cytotoxic Profiling of Annotated Libraries Using Quantitative High-Throughput Screening (AID 1296008; also: nearly all actives have a fitted effect of over 60% in size)). Details: Five cell lines viability, CellTiter-Glo ATP luminescence, 48-72 h; max response: stronger effect = lower value.
Procedure, shortened: (§1)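 Cytotoxicity was measured as CellTiter-Glo ATP luminescence, read after 10 min at room temperature. Compound treatment of the cells lasted 48 or 72 hr at 37 degrees Celsius in a qHTS format.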
% is scaled to controls: 0 for no effect and ±100 for the full control effect; potency is read from the fitted curve at half-maximal effect.

Compound | max response
COc1ccc(CCNCC(O)COc2cccc(C)c2)cc1OC (stereo not drawn) | -6.7%
CC[C@H](C)CCCCC(=O)N[C@@H](CCN)C(=O)N[C@H](C(=O)N[C@@H](CCN)C(=O)N[C@H]1CCNC(=O)[C@H]([C@@H](C)O)NC(=O)[C@H](CCN)NC(=O)[C@H](CCN)NC(=O)[C@H](CC(C)C)NC(=O)[C@@H](CC(C)C)NC(=O)[C@H](CCN)NC1=O)[C@@H](C)O (X2-[Dab]T[Dab][Dab][Dab][dL]L[Dab][Dab]T; lactam 4-C) | -11.4%
NC(=O)C[C@@H](N)C(=O)O | -17.1%
O=C1C(c2[nH]c3ccc(S(=O)(=O)O)cc3c2O)=Nc2ccc(S(=O)(=O)O)cc21 | 3.94% and -6.29%
CCCCCCCCCCCCCCCC(=O)OC/C=C(C)/C=C/C=C(C)/C=C/C1=C(C)CCCC1(C)C | -13.6%
COc1ccc(CNCC(O)COc2ccc3[nH]c(=O)ccc3c2)cc1OC (stereo not drawn) | 2.61%
C=C[C@]1(C)C[C@@H](OC(=O)CO)[C@]2(C)[C@H](C)CC[C@]3(CCC(=O)[C@H]32)[C@@H](C)[C@@H]1O | -28.5%
CCOC(=O)COc1ccc2c(=O)cc(-c3ccccc3)oc2c1 | -2% and -15.3%

What follows are compounds tested on NIH3T3 in the same assay as above. Details: Five cell lines viability, CellTiter-Glo ATP luminescence, 48-72 h; max response: stronger effect = lower value.
Procedure, shortened: as §1

Compound | max response [%] | Potency
O=C(Nc1ccc2[nH]c(=O)oc2c1)C(=O)N1CCC(Cc2ccc(F)cc2)CC1 | -23.6 | –
Cc1ccc(F)cc1S(=O)(=O)N[C@@H]1CCN(Cc2ccc(OC(C)C)cc2)C1 | -14.7 | –
C#CCNCc1cc2cc(OCc3ccccc3)ccc2[nH]1 | -24.7 | –
C[C@@H](c1ccc2nccn2c1)n1nnc2ncc(-c3cnn(C)c3)nc21 | -14.7 | –
C=C1C(=O)OC2CC(C)=C(C(C)CCCOC(C)=O)C(OC(=O)CC(C)CC)C12 (stereo not drawn) | -17.5 | –
CN(C)CCC(CSc1ccccc1)Nc1ccc(S(=O)(=O)NC(=O)c2ccc(N3CCN(Cc4ccccc4-c4ccc(Cl)cc4)CC3)cc2)cc1[N+](=O)[O-] (stereo not drawn) | -12.9 | –
C=CC(=O)Nc1cc(-n2c(=O)ccc3cnc4ccc(-c5ccc(NS(C)(=O)=O)cc5)cc4c32)ccc1C | -11.5 | –
O=C(Nc1ccc(-n2nc(C(F)(F)F)cc2C(F)(F)F)cc1)c1ccncc1F | 2.03 | –
O=C(N[C@@H]1CCCc2c1cnn2-c1ccc(F)cc1F)c1ccccn1 | 3.41 | –
CS/C=C/C(=O)O[C@@H]1CCC2=CC(=O)C(=C(C)C)C[C@]2(C)[C@H]1C | -13.9 | –
C=CC(=O)N1CCC(Oc2cc3c(Nc4ccc(Cl)c(Cl)c4F)ncnc3cc2OC)CC1 | – | 14.6 µM (active)
CC(=O)OC1CCC2(C)C(CCC3(C)C2CC=C2C4C(C)C(C)CCC4(C)CCC23C)C1(C)C(=O)O (stereo not drawn) | -0.103 | –
CCOC(=O)N1CCC(CN(Cc2ccc(Cl)cc2)Cc2ccc([N+](=O)[O-])s2)C1 (stereo not drawn) | -3.24 | –
Cc1cc(-c2cc(OC(=O)c3ccccc3)ccc2Cl)cc2nnc(Nc3ccc(OCCN4CCCC4)cc3)nc12 | -28.4 | –
CC12CCC(OC3OC(CO)C(O)C(O)C3OC3OC(CO)C(O)C(O)C3O)CC1CCC1C2CCC2(C)/C(=C3/COC(=O)C3)CCC12O (stereo not drawn) | -1.69 | –
